Experiment [1] deals with Sphingosine kinase 1 (Homo sapiens) (UniProt Q9NYA1). As to conditions: at 1 µM.
Experiment [2] deals with T1, Sphingosine kinase 2 (Homo sapiens) (UniProt Q9NRA0).
T1 sequence (whole entry): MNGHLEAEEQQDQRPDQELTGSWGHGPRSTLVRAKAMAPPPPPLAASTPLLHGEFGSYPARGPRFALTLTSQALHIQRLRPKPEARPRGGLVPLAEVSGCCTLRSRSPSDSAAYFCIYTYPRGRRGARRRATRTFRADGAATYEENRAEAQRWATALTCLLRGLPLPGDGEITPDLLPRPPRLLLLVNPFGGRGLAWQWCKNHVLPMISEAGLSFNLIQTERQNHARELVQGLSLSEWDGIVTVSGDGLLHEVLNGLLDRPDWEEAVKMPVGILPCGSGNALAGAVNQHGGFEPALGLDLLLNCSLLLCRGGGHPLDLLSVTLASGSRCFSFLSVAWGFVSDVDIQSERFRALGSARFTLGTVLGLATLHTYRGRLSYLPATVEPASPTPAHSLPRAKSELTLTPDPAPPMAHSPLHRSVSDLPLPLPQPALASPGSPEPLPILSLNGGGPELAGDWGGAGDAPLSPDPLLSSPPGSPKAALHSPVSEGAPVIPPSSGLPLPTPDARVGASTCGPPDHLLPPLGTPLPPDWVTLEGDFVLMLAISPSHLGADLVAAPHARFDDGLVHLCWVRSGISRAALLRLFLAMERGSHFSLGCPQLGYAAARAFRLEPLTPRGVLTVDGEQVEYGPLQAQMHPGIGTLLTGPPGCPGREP
The settings on record: at 0.1 µM.

Experiment [3] has as its target T1, Sphingosine kinase 2 (Homo sapiens). As to conditions: at 1 µM.
Experiment [4] addresses Casein kinase II subunit alpha (Homo sapiens) (UniProt P68400). As to conditions: at 0.1 µM.
For experiment [5] the target is unchanged. The settings on record: at 1 µM.
Experiment [6] concerns the target T2, Inhibitor of nuclear factor kappa-B kinase subunit alpha (Homo sapiens) (UniProt O15111).
T2 sequence (whole entry): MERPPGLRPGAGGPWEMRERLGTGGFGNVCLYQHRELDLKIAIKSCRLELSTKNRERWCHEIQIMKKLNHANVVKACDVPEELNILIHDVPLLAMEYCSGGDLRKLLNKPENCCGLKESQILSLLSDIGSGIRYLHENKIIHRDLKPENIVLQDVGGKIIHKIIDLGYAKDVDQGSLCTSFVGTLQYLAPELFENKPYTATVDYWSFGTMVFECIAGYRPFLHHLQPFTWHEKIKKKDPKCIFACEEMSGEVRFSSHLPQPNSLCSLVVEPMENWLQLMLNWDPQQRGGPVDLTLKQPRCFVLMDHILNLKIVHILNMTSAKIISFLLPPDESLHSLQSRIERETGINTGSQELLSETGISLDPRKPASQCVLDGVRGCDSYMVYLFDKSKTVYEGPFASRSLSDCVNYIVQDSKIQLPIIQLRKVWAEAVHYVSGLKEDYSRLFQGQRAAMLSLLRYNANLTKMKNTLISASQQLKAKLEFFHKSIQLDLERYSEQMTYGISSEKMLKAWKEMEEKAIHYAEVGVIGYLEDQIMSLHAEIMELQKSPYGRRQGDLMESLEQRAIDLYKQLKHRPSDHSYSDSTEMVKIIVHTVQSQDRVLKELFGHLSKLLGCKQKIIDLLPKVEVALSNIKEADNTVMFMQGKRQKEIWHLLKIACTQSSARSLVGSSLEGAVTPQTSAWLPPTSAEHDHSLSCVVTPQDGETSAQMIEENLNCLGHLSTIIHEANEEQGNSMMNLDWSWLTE
The settings on record: at 0.1 µM.

Experiment [7] addresses T2, Inhibitor of nuclear factor kappa-B kinase subunit alpha (Homo sapiens). As to conditions: at 1 µM.
In experiment [8] the target is T3, Inhibitor of nuclear factor kappa-B kinase subunit beta (Homo sapiens) (UniProt O14920).
T3 sequence (whole entry): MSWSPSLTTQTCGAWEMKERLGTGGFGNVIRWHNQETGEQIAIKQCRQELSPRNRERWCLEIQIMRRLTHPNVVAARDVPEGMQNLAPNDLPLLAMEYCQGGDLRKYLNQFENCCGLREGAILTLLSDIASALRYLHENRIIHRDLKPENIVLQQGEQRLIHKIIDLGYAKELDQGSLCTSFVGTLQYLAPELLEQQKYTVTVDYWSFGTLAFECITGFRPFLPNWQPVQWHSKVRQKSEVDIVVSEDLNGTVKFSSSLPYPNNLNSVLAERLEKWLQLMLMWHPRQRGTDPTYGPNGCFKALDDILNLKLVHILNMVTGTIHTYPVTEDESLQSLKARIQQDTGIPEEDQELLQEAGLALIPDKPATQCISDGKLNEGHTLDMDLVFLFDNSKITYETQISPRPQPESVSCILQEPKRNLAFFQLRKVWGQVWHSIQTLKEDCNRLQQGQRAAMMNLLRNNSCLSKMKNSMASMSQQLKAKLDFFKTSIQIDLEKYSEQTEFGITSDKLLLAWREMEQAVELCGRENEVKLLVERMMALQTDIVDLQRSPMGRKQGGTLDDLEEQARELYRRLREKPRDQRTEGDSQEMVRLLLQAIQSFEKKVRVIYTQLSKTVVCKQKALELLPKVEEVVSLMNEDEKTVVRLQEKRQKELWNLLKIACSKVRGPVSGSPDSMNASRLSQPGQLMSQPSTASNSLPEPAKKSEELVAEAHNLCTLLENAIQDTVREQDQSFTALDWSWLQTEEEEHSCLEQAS
The settings on record: at 0.1 µM.

The target in experiment [9] is T3, Inhibitor of nuclear factor kappa-B kinase subunit beta (Homo sapiens). The settings on record: at 1 µM.
Experiment [10] deals with T4, Inhibitor of nuclear factor kappa-B kinase subunit epsilon (Homo sapiens) (UniProt Q14164).
T4 sequence (whole entry): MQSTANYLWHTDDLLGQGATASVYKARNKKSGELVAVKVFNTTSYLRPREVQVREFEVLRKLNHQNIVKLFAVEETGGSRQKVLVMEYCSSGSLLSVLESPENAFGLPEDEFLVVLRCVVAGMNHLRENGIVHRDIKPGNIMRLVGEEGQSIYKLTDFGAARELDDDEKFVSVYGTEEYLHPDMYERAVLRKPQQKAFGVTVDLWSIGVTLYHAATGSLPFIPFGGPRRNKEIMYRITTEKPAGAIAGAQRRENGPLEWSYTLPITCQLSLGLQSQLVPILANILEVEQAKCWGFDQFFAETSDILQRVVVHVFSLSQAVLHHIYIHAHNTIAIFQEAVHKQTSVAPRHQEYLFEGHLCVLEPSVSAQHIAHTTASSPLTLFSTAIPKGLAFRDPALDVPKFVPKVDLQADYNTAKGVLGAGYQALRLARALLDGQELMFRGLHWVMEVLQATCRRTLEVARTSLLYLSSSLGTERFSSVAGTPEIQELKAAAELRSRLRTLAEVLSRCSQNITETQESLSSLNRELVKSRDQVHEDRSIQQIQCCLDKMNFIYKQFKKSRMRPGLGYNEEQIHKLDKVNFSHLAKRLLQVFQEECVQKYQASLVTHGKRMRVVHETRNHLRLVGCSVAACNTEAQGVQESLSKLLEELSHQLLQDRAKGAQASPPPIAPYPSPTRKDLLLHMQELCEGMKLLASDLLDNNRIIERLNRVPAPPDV
As to conditions: at 0.1 µM.

Experiment [11] has as its target T4, Inhibitor of nuclear factor kappa-B kinase subunit epsilon (Homo sapiens). The settings on record: at 1 µM.
Experiment [12] addresses T5, Serine/threonine-protein kinase Nek1 (Homo sapiens) (UniProt Q96PY6).
T5 sequence (whole entry): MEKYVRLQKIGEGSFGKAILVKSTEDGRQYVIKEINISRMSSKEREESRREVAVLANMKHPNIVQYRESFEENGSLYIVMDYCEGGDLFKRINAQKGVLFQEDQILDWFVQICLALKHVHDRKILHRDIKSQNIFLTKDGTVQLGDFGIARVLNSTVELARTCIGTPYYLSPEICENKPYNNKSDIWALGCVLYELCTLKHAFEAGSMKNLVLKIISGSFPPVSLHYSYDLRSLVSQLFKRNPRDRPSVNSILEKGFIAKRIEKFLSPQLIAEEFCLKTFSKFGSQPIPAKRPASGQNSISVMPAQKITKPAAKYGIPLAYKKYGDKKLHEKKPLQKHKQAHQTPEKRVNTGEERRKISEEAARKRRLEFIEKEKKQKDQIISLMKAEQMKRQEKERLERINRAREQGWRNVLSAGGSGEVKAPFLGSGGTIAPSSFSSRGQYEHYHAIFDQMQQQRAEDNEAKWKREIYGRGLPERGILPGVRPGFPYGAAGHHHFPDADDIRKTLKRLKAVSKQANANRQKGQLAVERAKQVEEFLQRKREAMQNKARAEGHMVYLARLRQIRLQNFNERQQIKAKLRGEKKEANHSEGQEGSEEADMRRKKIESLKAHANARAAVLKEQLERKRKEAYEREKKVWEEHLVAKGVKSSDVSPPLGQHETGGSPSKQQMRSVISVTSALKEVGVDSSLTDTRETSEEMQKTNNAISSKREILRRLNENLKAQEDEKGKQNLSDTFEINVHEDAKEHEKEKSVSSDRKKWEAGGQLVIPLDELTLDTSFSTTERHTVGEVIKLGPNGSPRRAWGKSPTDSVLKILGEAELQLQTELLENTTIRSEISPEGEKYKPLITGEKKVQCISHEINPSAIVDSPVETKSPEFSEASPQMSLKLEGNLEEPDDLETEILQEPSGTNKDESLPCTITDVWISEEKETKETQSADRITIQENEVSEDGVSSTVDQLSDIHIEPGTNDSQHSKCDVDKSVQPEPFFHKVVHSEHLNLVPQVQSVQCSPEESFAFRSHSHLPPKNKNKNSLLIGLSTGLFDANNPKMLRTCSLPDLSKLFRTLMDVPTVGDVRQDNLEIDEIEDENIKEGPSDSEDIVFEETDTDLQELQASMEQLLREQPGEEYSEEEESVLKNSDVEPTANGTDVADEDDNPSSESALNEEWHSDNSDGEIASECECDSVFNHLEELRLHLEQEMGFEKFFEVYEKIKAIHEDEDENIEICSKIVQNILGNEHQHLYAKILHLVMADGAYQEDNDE
The settings on record: at 0.1 µM.

The target in experiment [13] is T5, Serine/threonine-protein kinase Nek1 (Homo sapiens). The settings on record: at 1 µM.
In experiment [14] the target is T6, Serine/threonine-protein kinase Nek2 (Homo sapiens) (UniProt P51955).
T6 sequence (whole entry): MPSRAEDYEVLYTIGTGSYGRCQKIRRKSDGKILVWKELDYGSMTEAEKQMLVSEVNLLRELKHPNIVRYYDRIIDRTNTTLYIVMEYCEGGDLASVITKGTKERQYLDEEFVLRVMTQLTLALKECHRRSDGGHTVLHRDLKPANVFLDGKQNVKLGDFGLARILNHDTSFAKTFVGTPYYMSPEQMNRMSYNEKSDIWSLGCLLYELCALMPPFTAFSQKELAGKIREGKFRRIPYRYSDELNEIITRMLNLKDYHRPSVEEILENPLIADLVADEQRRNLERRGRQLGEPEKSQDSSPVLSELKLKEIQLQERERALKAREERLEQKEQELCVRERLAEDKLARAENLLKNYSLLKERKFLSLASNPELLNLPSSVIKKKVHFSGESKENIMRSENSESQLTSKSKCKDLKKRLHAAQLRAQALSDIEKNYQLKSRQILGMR
As to conditions: at 0.1 µM.

The target in experiment [15] is T6, Serine/threonine-protein kinase Nek2 (Homo sapiens). The settings on record: at 1 µM.
Experiment [16] addresses Serine/threonine-protein kinase Nek6 (Homo sapiens) (UniProt Q9HC98). The settings on record: at 0.1 µM.
Experiment [17] has the same target. As to conditions: at 1 µM.
Experiment [18] concerns the target Serine/threonine-protein kinase Nek7 (Homo sapiens) (UniProt Q8TDX7). The settings on record: at 0.1 µM.
Experiment [19] has the same target. As to conditions: at 1 µM.
The target of experiment [20] is T7, Serine/threonine-protein kinase Nek9 (Homo sapiens) (UniProt Q8TD19).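 Also: reported value is the mean percent inhibition of NEK9.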
T7 sequence (whole entry): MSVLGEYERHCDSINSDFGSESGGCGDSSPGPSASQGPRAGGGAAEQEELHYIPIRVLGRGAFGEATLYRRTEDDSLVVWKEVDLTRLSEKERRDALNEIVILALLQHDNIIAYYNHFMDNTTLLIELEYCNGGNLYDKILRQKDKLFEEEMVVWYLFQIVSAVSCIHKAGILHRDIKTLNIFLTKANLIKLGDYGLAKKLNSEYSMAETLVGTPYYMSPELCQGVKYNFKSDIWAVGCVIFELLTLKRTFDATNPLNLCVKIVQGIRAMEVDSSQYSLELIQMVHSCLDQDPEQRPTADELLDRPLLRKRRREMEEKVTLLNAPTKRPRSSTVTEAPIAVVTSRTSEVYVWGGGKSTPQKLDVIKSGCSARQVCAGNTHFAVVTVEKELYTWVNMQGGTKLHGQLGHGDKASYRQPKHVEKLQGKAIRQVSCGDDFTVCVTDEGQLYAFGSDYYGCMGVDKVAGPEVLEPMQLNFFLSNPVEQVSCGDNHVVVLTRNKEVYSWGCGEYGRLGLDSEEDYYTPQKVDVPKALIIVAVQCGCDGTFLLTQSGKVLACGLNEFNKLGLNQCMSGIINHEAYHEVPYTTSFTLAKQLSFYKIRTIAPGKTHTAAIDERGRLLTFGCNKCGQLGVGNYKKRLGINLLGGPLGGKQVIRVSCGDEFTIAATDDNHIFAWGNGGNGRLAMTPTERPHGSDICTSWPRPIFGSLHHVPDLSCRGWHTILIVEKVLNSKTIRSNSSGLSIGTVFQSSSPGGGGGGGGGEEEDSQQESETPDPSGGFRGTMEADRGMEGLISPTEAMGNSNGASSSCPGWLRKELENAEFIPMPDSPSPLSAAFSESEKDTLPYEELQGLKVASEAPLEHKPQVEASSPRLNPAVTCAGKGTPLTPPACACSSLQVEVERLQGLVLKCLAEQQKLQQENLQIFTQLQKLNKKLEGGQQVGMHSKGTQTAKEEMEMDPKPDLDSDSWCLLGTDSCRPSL
The settings on record: at 0.1 µM.

The text below walks through data of ChEMBL document CHEMBL1961873, “Compounds: GSK PKIS; Assays: Nanosyn kinase panel” (2012).

Serine/threonine-protein kinase Nek6 (Homo sapiens), sequence (Q9HC98 whole entry): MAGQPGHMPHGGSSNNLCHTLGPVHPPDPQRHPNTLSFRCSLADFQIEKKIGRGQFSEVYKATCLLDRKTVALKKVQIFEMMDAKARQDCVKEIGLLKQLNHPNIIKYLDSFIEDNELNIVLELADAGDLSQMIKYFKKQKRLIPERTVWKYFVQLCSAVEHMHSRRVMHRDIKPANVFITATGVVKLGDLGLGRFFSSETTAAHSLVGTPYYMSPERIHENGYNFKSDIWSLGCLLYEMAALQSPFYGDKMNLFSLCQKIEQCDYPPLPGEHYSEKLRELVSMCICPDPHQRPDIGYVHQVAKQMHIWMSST
Serine/threonine-protein kinase Nek7 (Homo sapiens), sequence (Q8TDX7 whole entry, looked up): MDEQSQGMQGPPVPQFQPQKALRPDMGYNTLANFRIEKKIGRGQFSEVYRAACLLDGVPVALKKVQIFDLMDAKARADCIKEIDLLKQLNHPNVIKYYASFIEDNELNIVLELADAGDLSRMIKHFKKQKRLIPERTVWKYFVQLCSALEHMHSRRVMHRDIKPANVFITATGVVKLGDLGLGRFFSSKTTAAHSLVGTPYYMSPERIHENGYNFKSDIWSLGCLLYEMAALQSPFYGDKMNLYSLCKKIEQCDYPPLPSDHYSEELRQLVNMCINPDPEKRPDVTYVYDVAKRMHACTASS
Casein kinase II subunit alpha (Homo sapiens), sequence (P68400 whole entry, looked up): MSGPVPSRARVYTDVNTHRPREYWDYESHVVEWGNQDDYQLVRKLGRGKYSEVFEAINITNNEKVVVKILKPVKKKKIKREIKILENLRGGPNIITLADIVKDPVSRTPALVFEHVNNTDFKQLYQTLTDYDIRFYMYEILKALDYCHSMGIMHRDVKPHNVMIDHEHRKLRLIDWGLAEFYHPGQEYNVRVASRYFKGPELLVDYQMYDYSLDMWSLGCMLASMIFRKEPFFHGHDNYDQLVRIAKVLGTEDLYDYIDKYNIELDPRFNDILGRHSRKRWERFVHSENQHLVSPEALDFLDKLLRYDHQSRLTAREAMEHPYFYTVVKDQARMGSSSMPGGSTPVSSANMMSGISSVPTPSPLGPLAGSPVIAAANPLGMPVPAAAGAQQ
Sphingosine kinase 1 (Homo sapiens), sequence (Q9NYA1 whole entry): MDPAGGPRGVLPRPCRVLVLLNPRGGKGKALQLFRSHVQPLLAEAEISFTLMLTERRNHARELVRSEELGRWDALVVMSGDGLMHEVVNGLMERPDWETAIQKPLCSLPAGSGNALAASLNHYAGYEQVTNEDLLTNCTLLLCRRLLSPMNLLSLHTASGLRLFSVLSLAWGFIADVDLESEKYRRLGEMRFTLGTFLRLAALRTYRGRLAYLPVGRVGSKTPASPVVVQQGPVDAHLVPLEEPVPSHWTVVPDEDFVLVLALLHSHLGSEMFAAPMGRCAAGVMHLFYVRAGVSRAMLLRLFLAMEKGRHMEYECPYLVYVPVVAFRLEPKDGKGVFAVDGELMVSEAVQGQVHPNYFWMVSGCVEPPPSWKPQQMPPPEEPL

Broadly, the inhibition is the relative decrease from the control value, in per cent. As to `Nc1ncc(-c2cccc(S(N)(=O)=O)c2)c2scc(-c3ccc(F)c(Cl)c3)c12`, the inhibition in experiment [1] is -4.57%; in [2], -1.05%; in [3] it was 0.43%; in experiment [4], 9.52%; in experiment [5], 3.4%; in experiment [6], -2.46%. In addition, the inhibition in [7] was -3.58%; in experiment [8], 3%; in experiment [9] it was 5.65%; in experiment [10], 7.15%; in experiment [11], 6.28%; in experiment [12], 1.83%. For the same compound, the inhibition came to 3.98% in experiment [13]; 4.7% in experiment [14]; 4.74% in experiment [15]; 2.28% in experiment [16]; 3.81% in experiment [17]; 3.41% in experiment [18]. Further, the inhibition in experiment [19] was -0.15%; in experiment [20] it was 5.04%.
